Shown are actives, neighbours in structure and some others; about 6.2% of the full set was active somewhere.
HT1080-NT tox: qHTS for induction of synthetic lethality in tumor cells producing 2HG: qHTS for the HT-1080-NT fibrosarcoma cell line. HT-1080-NT fibrosarcoma viability, CellTiter-Glo ATP luminescence, 48 h. Potency, µM (titrated, usually from 46.1 µM), inactives show at the top dose activity, negative = less viability, actives largely listed as cytotoxic. 1.6% of 360,000 active. AID 686970, 2013;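 also: NT is the 2HG producing partner of a matched IDH1 knockdown line; 0% = DMSO-treated cells and -100% = media-only wells without cells; nearly all actives have a fitted effect of over 55% in size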
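A 48-hour cytotoxicity screen used HT-1080-NT cells plated 2 hours before compound delivery. ATP-based CellTiter-Glo luminescence measured viability, normalized to DMSO and no-cell controls.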
S2 tox: Viability Counterscreen for Primary qHTS for Inhibitors of ATXN expression | S2 cells (HEK-293 line with an ATXN2-luciferase reporter) viability, CellTiter-Fluor protease fluorescence, 24 h | 0.49% of 400,000 active | Potency, µM (highest dose often 56.7 µM), usual class: cytotoxic; also: nearly all actives have a fitted effect of over 40% in size
ATXN2 expr inh: Primary qHTS for Inhibitors of ATXN expression. HEK-293 ATXN2-luciferase reporter, luminescence, 24 h. Potency, µM (titrated, usually from 57 µM), without a hit: at the top dose activity change, negative = inhibition, hits mostly inhibitors. 0.72% of 360,000 active. AID 1745845, 2022; also: % is scaled to controls: 0 for no effect and ±100 for the full control effect; nearly all actives have a fitted effect of over 55% in size
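ATXN2-luciferase reporter cells (luciferase flanked by upstream and downstream ATXN2 gene portions) were treated 24 h at 37 °C with compounds at up to 57 uM. SteadyGlo luminescence gave expression; GF-AFC fluorescence gave viability.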
KB-3-1 cytotox: qHTS assay for MDR1-selective chemotherapeutics: Primary screen using the parental adenocarcinoma cell KB-3-1. KB-3-1 viability, CellTiter-Glo ATP luminescence, 72 h. Potency, µM (highest dose often 46.1 µM), most hits filed as cytotoxic. 1.4% of 400,000 active; also: % is scaled to controls: 0 for no effect and ±100 for the full control effect; nearly all actives have a fitted effect of over 60% in size
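72 h, 37 °C compound treatment of KB-3-1 parental cells; CellTiter-Glo added, 10 min, luminescence read. Data corrected against DMSO-only plates and normalized before curve fitting.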
KB-V1 MDR tox: qHTS assay for MDR1-selective chemotherapeutics: Primary screen using the drug-selected MDR subline cells KB-V1. KB-V1 MDR cells viability, CellTiter-Glo, 72 h. Potency, µM (doses to about 46.1 µM), usual class: cytotoxic. 3.4% of 400,000 active; also: % is scaled to controls: 0 for no effect and ±100 for the full control effect; nearly all actives have a fitted effect of over 60% in size
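Cytotoxicity toward P-gp-expressing KB-V1 cells was determined as loss of CellTiter-Glo luminescence after 72 h at 37 degrees C. Compounds were tested in quantitative HTS format across a concentration range, with curves fitted to normalized data.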
HT1080 IDH1KD tx: qHTS for induction of synthetic lethality in tumor cells producing 2HG: qHTS for the HT-1080-IDH1KD cell line. Potency, µM (titrated, usually from 46.1 µM), without a hit: top-dose activity, negative = toxicity, usual class: cytotoxic. HT-1080 IDH1 knockdown viability, ATP luminescence, 48 h. 2% of 360,000 active. AID 686971, 2013;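 also: 0% = DMSO wells and -100% = cell-free medium wells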
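IDH1KD HT-1080 cells, 750/well, RPMI + 5% FBS; compound pinned after 2 h settling; 48 h, 37 °C; CellTiter-Glo luminescence; % activity normalised to DMSO and no-cell wells; curves fitted, classed by r2 and efficacy.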
Active calls of the source: *; [ ] = remark or other dose. Calls follow the shape of the dose curve; as a rule, active = well fitted curve in the direction sought with a large enough effect; inconclusive = small, poorly fitted or top-dose-only effect, or another doubt; inactive = no such curve, though single readings can be large; an effect the other way counts as inactive or inconclusive. Potency is read from the fitted curve at half-maximal effect.

CC1CCC(NC(=O)c2ccc(NC(=O)CC3SC(N4CCCC4)=NC3=O)cc2)CC1 (stereo unspecified) was read as HT1080-NT tox 1%, S2 tox inconclusive, ATXN2 expr inh 63%, KB-3-1 cytotox inactive, KB-V1 MDR tox inconclusive and HT1080 IDH1KD tx -7%.
Cc1cc(C(=O)N/N=C/c2cc(Br)ccc2OC(=O)c2ccccc2Cl)n[nH]1 was read as HT1080-NT tox inconclusive, ATXN2 expr inh inconclusive, KB-3-1 cytotox inconclusive, KB-V1 MDR tox inconclusive and HT1080 IDH1KD tx 21µM*.
For COc1ccccc1-c1ccc2c(c1)C(C)(Cc1cccc(F)c1)C(=O)N2 (stereo unspecified) the results were HT1080-NT tox inconclusive, S2 tox inactive, ATXN2 expr inh inconclusive, KB-3-1 cytotox inconclusive, KB-V1 MDR tox 21µM* and HT1080 IDH1KD tx inconclusive.
COc1ccccc1N1CCN(c2cc(=O)n(Cc3ccc(F)cc3)c(=O)[nH]2)CC1 was read as HT1080-NT tox 12µM*, S2 tox inconclusive, ATXN2 expr inh -4%, KB-3-1 cytotox 5.2µM*, KB-V1 MDR tox inconclusive and HT1080 IDH1KD tx inconclusive.
Screening N=c1n(CCN2CCCCC2)c2ccccc2n1CC(O)c1ccc(Cl)c(Cl)c1 (stereo unspecified) returned HT1080-NT tox 11µM*, S2 tox inconclusive, ATXN2 expr inh 25µM*, KB-3-1 cytotox inconclusive, KB-V1 MDR tox 21µM* and HT1080 IDH1KD tx 13µM*.
CNc1nc(-c2ccc3c(N)n[nH]c3c2)cc(N2C[C@@H](C(=O)NC3CCCCC3)CC[C@@H]2C)n1 was read as ATXN2 expr inh -9%.
`O=C(c1ccccc1)c1c[nH]c(C(=O)NNc2cccc(Cl)n2)c1` gave HT1080-NT tox 22%, S2 tox inactive, ATXN2 expr inh -4%, KB-3-1 cytotox inactive, KB-V1 MDR tox inactive and HT1080 IDH1KD tx 21%.
Screening COc1ccc(-c2csc(N(CCCN(C)C)C(=O)c3ccccc3C)n2)cc1 returned HT1080-NT tox inconclusive, S2 tox inactive, ATXN2 expr inh inconclusive, KB-3-1 cytotox inactive, KB-V1 MDR tox inactive and HT1080 IDH1KD tx inconclusive.
`O=S(=O)(Nc1cccc(F)c1)c1ccc2[nH]c3c(c2c1)CCCCC3` gave S2 tox 28µM*, ATXN2 expr inh 0%, KB-3-1 cytotox inactive and KB-V1 MDR tox inactive.
Screening O=C(O)CSc1nnnn1C1CCCCC1 returned HT1080-NT tox 14%, S2 tox inactive, ATXN2 expr inh -31%, KB-3-1 cytotox inactive, KB-V1 MDR tox inactive and HT1080 IDH1KD tx 12%.
For N#C/C(=C/c1cn(-c2ccccc2)nc1-c1cccc(OCc2ccc(F)cc2)c1)C(=O)NCCCn1ccnc1 the results were HT1080-NT tox 16µM*, S2 tox inactive, ATXN2 expr inh inconclusive, KB-3-1 cytotox inconclusive, KB-V1 MDR tox 16µM* and HT1080 IDH1KD tx inconclusive.
COc1ccc2c(CNC3CCCC3)c(C(=O)O)n(Cc3ccccc3C)c2c1 was read as KB-3-1 cytotox inactive and KB-V1 MDR tox inactive.
Screening O=C(CSC1=Nc2ccccc2N=C(c2ccc(F)cc2)C1)NCc1ccc(Cl)cc1 returned S2 tox inconclusive, ATXN2 expr inh -28%, KB-3-1 cytotox inactive and KB-V1 MDR tox inactive.
`Cc1ccc(-n2nnnc2-c2cnc3cc4c(cc3c2C)OCO4)cc1` gave HT1080-NT tox 0%, S2 tox inactive, ATXN2 expr inh -8%, KB-3-1 cytotox inactive, KB-V1 MDR tox 23µM* and HT1080 IDH1KD tx -4%.
CCCCCCCCCC[n+]1cccc2cc(Br)ccc21 was read as KB-3-1 cytotox 1.3µM* and KB-V1 MDR tox inconclusive.
c1ccc(-c2nc3c4ccccc4ccn3c2CN2CCOCC2)cc1 was read as HT1080-NT tox -23%, S2 tox inactive, KB-3-1 cytotox inactive, KB-V1 MDR tox inconclusive and HT1080 IDH1KD tx -1%.
For COc1ccc(S(=O)(=O)NCc2ccccn2)cc1NC(=O)c1ccc(Cl)cc1 the results were HT1080-NT tox inconclusive, S2 tox inactive, ATXN2 expr inh -30%, KB-3-1 cytotox inconclusive, KB-V1 MDR tox inconclusive and HT1080 IDH1KD tx inconclusive.
Cc1ccc(-c2c[n+](CC(=O)Nc3nc(-c4ccccc4)cs3)c3n2CCC3)cc1 was read as HT1080-NT tox inconclusive, S2 tox inactive, ATXN2 expr inh 1%, KB-3-1 cytotox inactive, KB-V1 MDR tox inactive and HT1080 IDH1KD tx 23µM*.
Screening C=CC(=O)N=c1sc2ccccc2n1-c1ccccc1 returned HT1080-NT tox 13µM*, ATXN2 expr inh 18%[11.3 µM], KB-3-1 cytotox 15µM*, KB-V1 MDR tox 7.3µM* and HT1080 IDH1KD tx 10µM*.
For CCc1nnc(NC(=O)CSc2nnc(-c3ccccc3O)n2-c2ccc(C)cc2)s1 the results were HT1080-NT tox 13µM*, S2 tox inactive, ATXN2 expr inh 20%, KB-3-1 cytotox inconclusive, KB-V1 MDR tox inconclusive and HT1080 IDH1KD tx 13µM*.
For Cc1ccsc1CN(C)c1ncnc2ccc(-c3ccc4c(c3)OCO4)cc12 the results were KB-3-1 cytotox inconclusive and KB-V1 MDR tox inactive.
`COc1ccc(N(C)S(=O)(=O)c2cccc3cccnc23)c(OC)c1` gave HT1080-NT tox 11µM*, S2 tox inactive, ATXN2 expr inh -13%, KB-3-1 cytotox inconclusive, KB-V1 MDR tox inconclusive and HT1080 IDH1KD tx 8.9µM*.
Screening O=C(N/N=C/c1ccc[nH]1)c1ccc(O)cc1 returned HT1080-NT tox 17%, S2 tox inactive, ATXN2 expr inh 18%, KB-3-1 cytotox inactive, KB-V1 MDR tox inactive and HT1080 IDH1KD tx 11%.
`CCN(CC)S(=O)(=O)c1ccc(N2CCCC2)c(NS(=O)(=O)c2ccc(OC)cc2)c1` gave HT1080-NT tox -2%, S2 tox inactive, ATXN2 expr inh 0%, KB-3-1 cytotox inactive, KB-V1 MDR tox 4.1µM* and HT1080 IDH1KD tx 0%.
Cc1c(CCOC(=O)c2ccccc2)sc[n+]1CC(=O)c1ccc(Br)cc1 was read as HT1080-NT tox inconclusive, S2 tox inactive, ATXN2 expr inh -17%, KB-3-1 cytotox inconclusive, KB-V1 MDR tox 7.3µM* and HT1080 IDH1KD tx inconclusive.
For Cc1cccc(CNC(=O)c2cnn(-c3ncc(C)c(-c4cccs4)n3)c2C2CC2)n1 the results were S2 tox inactive.
